The whole screen tested about 91,000 compounds, of which about 40 (0.04%) were called active. These entries were drawn from the full list. Unmarked numbers belong to inactive results. Cut-off read from the data, not from the text of the source: active = activation above about 37%; inactive = the rest.

Sequence of Bifunctional epoxide hydrolase 2 (Homo sapiens) (P34913 whole entry, looked up): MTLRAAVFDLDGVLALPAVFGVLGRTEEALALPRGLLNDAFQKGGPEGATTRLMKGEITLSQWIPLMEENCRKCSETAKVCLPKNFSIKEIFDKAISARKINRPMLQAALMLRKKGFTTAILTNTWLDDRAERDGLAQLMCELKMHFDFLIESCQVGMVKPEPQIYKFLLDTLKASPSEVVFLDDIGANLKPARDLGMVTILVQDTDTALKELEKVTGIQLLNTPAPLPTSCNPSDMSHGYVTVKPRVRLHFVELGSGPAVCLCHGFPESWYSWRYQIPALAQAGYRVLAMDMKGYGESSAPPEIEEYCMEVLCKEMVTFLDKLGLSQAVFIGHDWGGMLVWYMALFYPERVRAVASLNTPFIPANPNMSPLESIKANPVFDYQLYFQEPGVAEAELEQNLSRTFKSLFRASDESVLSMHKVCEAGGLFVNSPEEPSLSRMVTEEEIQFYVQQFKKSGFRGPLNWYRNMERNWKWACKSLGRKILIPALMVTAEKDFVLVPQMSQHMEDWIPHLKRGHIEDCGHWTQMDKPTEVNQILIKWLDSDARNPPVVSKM

The experiment concerns the target Bifunctional epoxide hydrolase 2 (Homo sapiens) (UniProt P34913). In words: soluble epoxide hydrolase activators, primary screen, biochemical, human sEH (AID 717). The note with it: purified human sEH enzymatic activity, activator screen; at 2 µM; stronger effect = higher value.
For the molecule `Cc1nc(SCC(=O)N2CC(=O)Nc3ccccc32)c2c(C)c(C)sc2n1`, the activation was -1.1%.
Turning to `COc1ccc(Cc2nnc(SCC(=O)c3cccc([N+](=O)[O-])c3)n2C)cc1`, the activation is 16.7%.
Regarding `O=C(Nc1ccc2c(c1)OCCO2)c1ccc(Cl)c(S(=O)(=O)N2CCCCC2)c1`, the activation is -77.7%.
For `CCCCNC(=O)C(=O)c1ccccc1NC(C)=O`, the activation is -0.9%.
Then `CC(C)(CCl)C(=O)Nc1ccc(Sc2ccc(F)cc2)cc1`, with -29.2%.
Consider `O=C(CCNS(=O)(=O)c1ccccc1C(F)(F)F)NCc1ccc2c(c1)OCO2`, for which the activation is 3.4%.
Then `COCCCNCC(=O)Nc1sc(C)c(C)c1C(=O)OC`, with -1%; and `Cc1ccc(CNC(=O)C2CC(c3ccccc3[N+](=O)[O-])=NO2)o1` (stereo not given), with 1.1%.
In the case of `Cc1c(NC(=O)CCCOc2ccccc2)cccc1[N+](=O)[O-]`, the activation was -9.6%.
For the molecule `CCC(C)n1c(-c2cc(OC)c(OC)c(OC)c2)nc2nc3ccccc3nc21` (stereo not given), the activation is 0.8%.
Turning to `COc1cc(C(=S)N2CCOCC2)cc(OC)c1OC(=O)c1cc([N+](=O)[O-])c(C)c([N+](=O)[O-])c1`, the activation was -3.8%.
On to `COc1ccc(/C=C(/NC(=O)c2ccc(C)cc2)c2nc3ccccc3[nH]2)cc1OC`, for which the activation is 4.1%.
For the molecule `O=C(O)c1ccccc1-c1ccccc1C(=O)Nc1cccc2ccccc12`, the activation was 6.9%.
In the case of `O=C(Nc1nnc(CCOCCOCCc2nnc(NC(=O)c3ccco3)s2)s1)c1ccco1`, the activation is -12%.
Take `CCn1c(SCc2ccc(C)cc2)nnc1-c1nn(-c2ccccc2)ccc1=O`: the activation is 17.2%.
`CC(Oc1ccc(F)cc1F)C(=O)/C=C/N(C)C` (stereo not given): the activation was 0.5%.
Regarding `CCOC(=O)C1=C(C)Nc2sc(C(=O)c3ccc(Br)cc3)c(N)c2C1c1ccc(C(=O)OC)cc1` (stereo not given), the activation was -3.6%.
Regarding `Cc1cc([N+](=O)[O-])c(NC2CCCCC2)c([N+](=O)[O-])c1`, the activation is 3.5%.
On to `O=C(NCCc1ccccn1)c1cc(C(=O)C2CCCCC2)c[nH]1`, for which the activation is 9.3%.
Then `CC(C)c1cc(C(N)=O)c(NC(=O)c2cccc(COc3ccc(Br)cc3)c2)s1`, with -3.7%; and `Cc1ccc(NC(=S)NC2CCCC2)cc1`, with -29.3%; and `COC(=O)c1ccccc1OCC(=O)N1CCN(c2ccc(Cl)cc2)CC1`, with -44.9%.
Then `C=CCNc1cnn(-c2ccc(C)cc2)c(=O)c1Cl`, with 0.5%; and `CCc1cccc2c(C=C(C#N)C#N)cn(CC(=O)N3CCCCC3)c12`, with 5%; and `COCCCn1c(SCc2cccc(OC)c2)nc2cc(OC)c(OC)cc2c1=N`, with -5.2%.
Take `C=CCNC(=O)c1sc(SC)cc1-c1ccc(Cl)cc1`: the activation was 14.9%.
For the molecule `O=C(O)/C=C/C(=O)Nc1ccc(F)cc1F`, the activation is 6.8%.
Then `C/C(=N\NS(=O)(=O)c1cccc([N+](=O)[O-])c1)c1cc2ccccc2o1`, with -6%.
Turning to `COc1cccc(/C=N/NC(=O)c2cccc([N+](=O)[O-])c2)c1OS(=O)(=O)c1ccc(C)cc1`, the activation was -13.5%.
Consider `CCC(=O)OCc1c(C(F)(F)F)nn(C)c1Oc1cccc(C(F)(F)F)c1`, for which the activation was -5.9%.
Then `Cc1nn(CC(=O)Nc2nc3ccccc3s2)c(C)c1[N+](=O)[O-]`, with 8%.
Then `O=C(Cn1cncn1)N/N=C/c1c2ccccc2cc2ccccc12`, with -1.1%; and `CONC(=O)c1cc(OCC(F)(F)F)ccc1OCC(F)(F)F`, with -7.2%; and `CC(=O)NS(=O)(=O)c1ccc(NC(=O)/C=C/c2ccccc2Cl)cc1`, with -14.4%.
Then `Cc1ccc(N2CCN(/N=C/c3cccs3)CC2)cc1`, with 1.6%; and `CC(C)(C)NC(=O)NC(=O)COC(=O)CCC1CCCCC1`, with -0.5%.
For the molecule `Cc1cc2c(cc1C)N(C(=O)CN1C(=O)c3ccccc3C1=O)C(C)(C)c1ssc(=S)c1-2`, the activation was 18.1%.
Under `O=C(NCc1cccnc1)c1cccnc1Sc1ccc(Cl)cc1` stands 17.3%.
Under `N/C(=N\OC(=O)CCc1ccccc1)c1ccc(Cl)cc1` stands 10.5%; under `CC1CCN(C(NC(=O)c2ccco2)C(=O)c2ccccc2)CC1` (stereo not given), -0.4%; under `CCCCCCCCOC1OC(CO)C(O)C(O)C1NC(C)=O` (stereo not given), -6.6%.
In the case of `O=C(CSc1ccccc1)Nc1ccc(NC(=O)c2ccco2)cc1`, the activation was -17.6%.
Consider `CC(=O)c1cnn(-c2cc(Oc3ccc(F)cc3)ncn2)c1C`, for which the activation was 7.1%.
Take `O=C(NCCCCCCCCCNC(=O)C(F)(F)F)C(F)(F)F`: the activation was -6.7%.
Take `O=C(Nc1ccn(Cc2ccccc2F)n1)c1ccc(COc2ccc(Cl)cc2Cl)o1`: the activation is -1.7%.

The values are drawn from PubChem BioAssay AID717 (Columbia University Molecular Screening Center, 2007).
